Assay results: PubChem BioAssay (Tox21)
Records with an inconclusive call do not appear. Calls of active or inactive are those of the source. Unless noted, the call rests on the fitted dose curve; in most records, active means well fitted curve in the direction sought with a large enough effect in the repeat runs; inconclusive means weak or mixed curves; inactive means no such curve, though single readings can be large; an effect the other way counts as inactive or inconclusive.

Tests used:
[1] = qHTS assay to identify small molecule antagonists of the vitamin D receptor (VDR) signaling pathway - cell viability counter screen (AID 743225); further: nearly all actives have a fitted effect of over 50% in size
How it was run: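 Parallel cytotoxicity test: VDR-UAS-bla HEK 293T, 3 nM (final) 1-alpha,25-dihydroxyvitamin D3 with test compound, 16 h, 37C. Endpoint is CellTiter-Glo luminescence in the same wells.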

[2] = qHTS assay to identify small molecule agonists of the NFkB signaling pathway - cell viability counter screen (AID 1159515; calls by dose curve; further: series mostly up to about 61 µM; nearly all actives have a fitted effect of over 55% in size)
How it was run: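 Viability in NFkB-bla ME-180 cells was measured by CellTiter-Glo luminescence, 30 min room temperature, in wells already treated 5 hr with compounds and read for reporter FRET.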

[3] = qHTS assay to identify small molecule agonists of the endoplasmic reticulum stress response signaling pathway (AID 1159516; active means well fitted activation curve with a large enough effect in the signal ratio in the repeat runs, not every such curve was filed as active; the % refers to the signal ratio)
How it was run: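 ER stress element reporter (bla) in HeLa. 1,500 cells/well, overnight attachment; 5 hr compound; 2 hr RT substrate; dual-emission fluorescence.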

[4] = qHTS assay to identify small molecule agonists of the endoplasmic reticulum stress response signaling pathway - cell viability counter screen (AID 1159517; calls by dose curve;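 further: HeLa cells carrying an ER stress response element beta-lactamase reporter; series mostly up to about 61 µM; nearly all actives have a fitted effect of over 50% in size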)
How it was run: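 CellTiter-Glo was added to wells already read for beta-lactamase FRET, and luminescence was recorded 30 min later. Cells: ESRE-bla HeLa, 1,500 per well, compound exposure 5 hr at 37 C.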

[5] = qHTS assay to identify small molecule antagonists of the retinoid-related orphan receptor gamma (ROR-gamma) signaling pathway - cell viability counter screen (AID 1159520); further: nearly all actives have a fitted effect of over 50% in size
How it was run: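 Tet-on ROR gamma CHO cells (1,000/well) were plated 4 hr, given compounds in DMSO for 2 hr at 37 C, then induced with 1 uM final doxycycline for 16 hr. Viability was read as ATP by CellTiter-Glo luminescence after 30 min.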

[6] = biological target: Nuclear receptor ROR-gamma (Homo sapiens) (UniProt P51449); assay: qHTS assay to identify small molecule antagonists of the retinoid-related orphan receptor gamma (ROR-gamma) signaling pathway (AID 1159521;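 further: CHO cells with doxycycline inducible ROR-gamma driving an RORE luciferase reporter; top concentration of the series differs between compounds; nearly all actives have a fitted effect of over 50% in size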)
How it was run: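 Decreased RORE-driven luciferase luminescence indicates antagonism. Tet-on RORγ CHO cells received compound, then 1 uM final doxycycline 2 h later; signal read after 16 h incubation.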

[7] = qHTS assay to identify small molecule agonists of the AP-1 signaling pathway - cell viability counter screen (AID 1159525; calls by dose curve; further: nearly all actives have a fitted effect of over 55% in size)
How it was run: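 ME-180 AP-1-bla, 2500 cells/well, Opti-MEM + 0.5% dialyzed FBS; overnight 37 °C; cpd 15-pt titration, 5 h 37 °C; CellTiter-Glo 30 min RT; luminescence read; normalised to TOAB and DMSO controls.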

[8] = qHTS assay to identify small molecule agonists of the AP-1 signaling pathway (AID 1159526; calls by dose curve)
[9] = biological target: Retinoic acid receptor RXR-alpha (Homo sapiens) (UniProt P19793); assay: qHTS assay to identify small molecule agonists of the RXR signaling pathway (AID 1159527; calls by dose curve; further: nearly all actives have a fitted effect of over 35% in size)
Sequence of Retinoic acid receptor RXR-alpha (Homo sapiens) (P19793 whole entry, looked up): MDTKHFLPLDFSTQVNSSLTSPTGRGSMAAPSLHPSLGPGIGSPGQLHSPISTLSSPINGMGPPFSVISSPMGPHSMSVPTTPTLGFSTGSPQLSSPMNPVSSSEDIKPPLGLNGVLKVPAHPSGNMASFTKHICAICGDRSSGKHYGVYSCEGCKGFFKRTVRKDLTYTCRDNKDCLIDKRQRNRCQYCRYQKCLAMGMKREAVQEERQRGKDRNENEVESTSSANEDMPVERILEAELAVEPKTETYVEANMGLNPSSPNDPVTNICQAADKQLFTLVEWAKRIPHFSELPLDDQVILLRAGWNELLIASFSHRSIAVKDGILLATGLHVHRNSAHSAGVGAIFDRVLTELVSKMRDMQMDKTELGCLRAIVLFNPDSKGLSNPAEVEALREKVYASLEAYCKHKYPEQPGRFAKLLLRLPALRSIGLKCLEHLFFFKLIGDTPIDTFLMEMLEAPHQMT
How it was run: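 16 hr incubation of compound-treated RXR-alpha-UAS-bla HEK 293T cells (2% charcoal-stripped FBS, 37 C) preceded a 2 hr room-temperature LiveBLAzer FRET substrate step and blue/green fluorescence measurement.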

[10] = qHTS assay to identify small molecule agonists of the RXR signaling pathway - cell viability counter screen (AID 1159529)
How it was run: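 In this parallel viability measure, GeneBLAzer RXR-alpha HEK 293T cells (2% charcoal-stripped FBS) were given a 5 hr preincubation, treated with compounds 16 hr at 37 C, and read by CellTiter-Glo luminescence.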

[11] = qHTS assay to identify small molecule antagonists of the retinoid acid receptor (RAR) signaling pathway - cell viability counter screen (AID 1159551); further: nearly all actives have a fitted effect of over 35% in size
How it was run: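 Following overnight attachment, C3RL4 reporter cells received DMSO-dissolved compounds and then retinol (1 uM final). Six hours later at 37 C, ATP content was measured by CellTiter-Glo luminescence.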

[12] = qHTS assay to identify small molecule antagonists of the retinoic acid receptor (RAR) signaling pathway (AID 1159552; further: nearly all actives have a fitted effect of over 50% in size)
How it was run: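 C3RL4 RARE-luc cells, overnight plating; retinol 1 uM final added right after compound; 6 hr 37 C; luciferase read at 30 min RT.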

[13] = qHTS assay to identify small molecule agonists of the retinoic acid receptor (RAR) signaling pathway (AID 1159553)
How it was run: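 Cell line C3RL4, RARE luciferase reporter. Treatment: compounds in DMSO, 6 hr, 37 C, 5% CO2, after overnight plating. Detection: luminescence, 30 min RT after reagent.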

[14] = qHTS assay to identify small molecule antagonists of the estrogen related receptor (ERR) signaling pathway from Tox21 library - cell viability counter screen (AID 1224834); further: nearly all actives have a fitted effect of over 30% in size
How it was run: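 Viability readout (CellTiter-Fluor fluorescence, 30 min at 37 C) multiplexed with the ERR assay; cells treated 17.5 h at 37 C with compounds delivered in DMSO.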

[15] = biological target: Luciferin 4-monooxygenase (Photinus pyralis) (UniProt P08659); assay: qHTS assay to identify small molecule inhibitors of firefly luciferase (AID 1224835); further: series mostly up to about 120 µM; nearly all actives have a fitted effect of over 25% in size
Sequence of Luciferin 4-monooxygenase (Photinus pyralis) (P08659 whole entry, looked up): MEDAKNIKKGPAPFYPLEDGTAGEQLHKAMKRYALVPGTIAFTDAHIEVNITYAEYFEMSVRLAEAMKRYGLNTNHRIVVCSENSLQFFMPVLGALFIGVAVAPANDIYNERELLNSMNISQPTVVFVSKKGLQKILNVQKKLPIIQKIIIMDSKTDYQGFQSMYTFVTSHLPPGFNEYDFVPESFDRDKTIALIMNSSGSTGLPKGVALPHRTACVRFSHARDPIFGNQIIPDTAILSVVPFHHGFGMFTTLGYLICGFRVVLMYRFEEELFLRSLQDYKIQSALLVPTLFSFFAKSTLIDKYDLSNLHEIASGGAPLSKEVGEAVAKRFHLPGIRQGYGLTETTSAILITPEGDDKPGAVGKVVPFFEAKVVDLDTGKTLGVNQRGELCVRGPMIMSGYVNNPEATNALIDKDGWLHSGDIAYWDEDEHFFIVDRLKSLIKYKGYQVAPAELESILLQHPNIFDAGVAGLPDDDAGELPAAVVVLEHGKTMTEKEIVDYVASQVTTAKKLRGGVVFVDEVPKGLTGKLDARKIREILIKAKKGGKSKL
How it was run: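 Quantitative HTS format; KM concentrations of both substrates. Purified P. pyralis FLuc activity quantified from luminescence images.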

[16] = qHTS assay to identify small molecule agonists of the constitutive androstane receptor (CAR) signaling pathway - cell viability counter screen (AID 1224836); further: series mostly up to about 92 µM; nearly all actives have a fitted effect of over 45% in size
How it was run: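 Using CellTiter-Fluor, viability of HepG2 cells harbouring hCAR and CYP2B6-2.2kb was measured following 23 h incubation with a 15-concentration compound series plus PK11195 (0.75 uM final).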

[17] = qHTS assay to identify small molecule antagonists of the constitutive androstane receptor (CAR) signaling pathway - cell viability counter screen (AID 1224837); further: series mostly up to about 92 µM; nearly all actives have a fitted effect of over 45% in size
How it was run: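 Fluorescence from CellTiter-Fluor served as the viability signal. Human hepatoma HepG2 cells stably bearing hCAR and CYP2B6-2.2kb received compound plus CITCO (50 nM final) for 23 hr.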

[18] = biological target: Nuclear receptor subfamily 1 group I member 3 (Homo sapiens) (UniProt Q14994); assay: qHTS assay to identify small molecule agonists of the constitutive androstane receptor (CAR) signaling pathway (AID 1224839);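 further: HepG2 cells stably carrying human CAR and a CYP2B6 luciferase reporter; series mostly up to about 92 µM; nearly all actives have a fitted effect of over 15% in size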
Sequence of Nuclear receptor subfamily 1 group I member 3 (Homo sapiens) (Q14994 whole entry, looked up): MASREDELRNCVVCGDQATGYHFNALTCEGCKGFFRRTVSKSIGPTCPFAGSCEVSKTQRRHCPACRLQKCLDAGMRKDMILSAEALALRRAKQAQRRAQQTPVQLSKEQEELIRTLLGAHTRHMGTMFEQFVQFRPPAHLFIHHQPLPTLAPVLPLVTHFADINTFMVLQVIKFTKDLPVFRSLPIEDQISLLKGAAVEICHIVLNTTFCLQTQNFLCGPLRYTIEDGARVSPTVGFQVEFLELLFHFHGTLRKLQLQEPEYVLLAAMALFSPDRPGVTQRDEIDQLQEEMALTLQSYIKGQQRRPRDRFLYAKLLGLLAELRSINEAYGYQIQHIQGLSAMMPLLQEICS
How it was run: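 Double-stable HepG2 cells (hCAR, CYP2B6-2.2kb) seeded 4 h before compound addition. Exposure 24 h with 0.75 uM PK11195 final. Luciferase detected by ONE-Glo.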

[19] = qHTS assay to identify small molecule antagonists of the estrogen related receptor signaling pathway with the pleiotropic PPARgamma coactivator (PGC) from Tox21 10K library - cell viability counter screen (AID 1224840; active means well fitted cell-killing curve with a large enough effect in the repeat runs, not every such curve was filed as active; further: nearly all actives have a fitted effect of over 40% in size)
How it was run: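 Compounds in DMSO, alongside positive and negative controls, were pinned onto PGC/ERR cells (2,000 per well). Exposure lasted 17.5 hours at 37 C, followed by a 30-minute CellTiter-Fluor incubation and fluorescence reading.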

[20] = biological target: Nuclear receptor subfamily 1 group I member 3 (Homo sapiens) (UniProt Q14994); assay: qHTS assay to identify small molecule antagonists of the constitutive androstane receptor (CAR) signaling pathway (AID 1224838);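 further: HepG2 cells stably expressing hCAR with CYP2B6 luciferase reporter stimulated by CITCO; nearly all actives have a fitted effect of over 40% in size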
How it was run: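 Quantitative HTS in double-stable HepG2-CYP2B6-hCAR cells. After 4 h plating, cells get compound (15 concentrations) and CITCO at 50 nM final, incubate 24 h at 37 C, then ONE-Glo luminescence is read.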

Measured: Potency

CCCCCCCCC1CO1 (stereo not drawn)
inactive: [1] | [2] | [3] | [4] | [5] | [6] | [7] | [8] | [9] | [10] | [11] | [12] | [13] | [14] | [15] | [16] | [17] | [18] | [19]

O=C(O)Cc1c(Cl)ccc(Cl)c1Cl
inactive: [1] | [2] | [3] | [4] | [5] | [6] | [7] | [8] | [9] | [10] | [11] | [12] | [13] | [14] | [15] | [16] | [17] | [18] | [19]

Cc1ccc(Br)cc1
inactive: [1] | [2] | [3] | [4] | [5] | [6] | [7] | [8] | [9] | [10] | [11] | [12] | [13] | [14] | [15] | [16] | [17] | [18] | [19]

C=CCN(CC=C)CC=C
inactive: [1] | [2] | [3] | [4] | [5] | [6] | [7] | [8] | [9] | [10] | [11] | [12] | [13] | [14] | [15] | [16] | [17] | [18] | [19]

O=C(O)CCCCCCCCCC(=O)O
inactive: [1] | [2] | [3] | [4] | [5] | [6] | [7] | [8] | [9] | [10] | [11] | [12] | [13] | [14] | [15] | [16] | [17] | [19]

O=C1Nc2ccccc2C1=O
inactive: [1] | [2] | [3] | [4] | [5] | [6] | [7] | [8] | [9] | [10] | [11] | [12] | [13] | [14] | [15] | [16] | [17] | [20]

C=CC(C)(CCC=C(C)C)OC(=O)C(C)C (stereo not drawn)
inactive: [2] | [3] | [4] | [5] | [6] | [7] | [8] | [9] | [10] | [11] | [12] | [13] | [14] | [15] | [16] | [17] | [19]

CC(C)(C)C(=O)CCc1ccc(Cl)cc1
inactive: [1] | [2] | [3] | [4] | [5] | [6] | [7] | [8] | [9] | [10] | [11] | [12] | [13] | [14] | [15] | [16] | [17] | [18] | [19]

Nc1ccc(C(=O)NCC(=O)O)cc1
inactive: [1] | [2] | [3] | [4] | [5] | [6] | [7] | [8] | [9] | [10] | [11] | [12] | [13] | [14] | [15] | [16] | [17] | [19]

CCCC(C)C(O)CC (stereo not drawn)
inactive: [1] | [2] | [3] | [4] | [5] | [6] | [7] | [8] | [9] | [10] | [11] | [12] | [13] | [14] | [15] | [16] | [17] | [19]

CC(C)(C)OC=O
inactive: [1] | [2] | [3] | [4] | [5] | [6] | [7] | [8] | [9] | [10] | [11] | [12] | [13] | [14] | [15] | [16] | [17] | [19]

O=C1CC2(CCCC2)CC(=O)N1CCNCC1COc2ccccc2O1 (stereo not drawn)
inactive: [1] | [2] | [3] | [4] | [5] | [6] | [7] | [8] | [9] | [10] | [11] | [12] | [13] | [14] | [15] | [16] | [17] | [19]

CCN1CCN(C(=O)N[C@@H](C(=O)N[C@@H]2C(=O)N3C(C(=O)O)=C(CSc4nnnn4C)CS[C@H]23)c2ccc(O)cc2)C(=O)C1=O
inactive: [2] | [3] | [4] | [5] | [6] | [7] | [8] | [9] | [10] | [11] | [12] | [13] | [14] | [15] | [16] | [17] | [19]

O=C(OOC(=O)c1ccccc1)c1ccccc1
inactive: [1] | [2] | [3] | [4] | [5] | [6] | [7] | [8] | [9] | [10] | [11] | [12] | [13] | [14] | [15] | [16] | [17] | [19]

CCOC(=O)[C@H](CCc1ccccc1)N[C@H]1CS[C@H](c2cccs2)CN(CC(=O)O)C1=O
inactive: [1] | [2] | [3] | [4] | [5] | [6] | [7] | [8] | [9] | [10] | [11] | [12] | [13] | [14] | [15] | [16] | [17] | [19]
